Among all 93,000 compounds or so, about 65 (0.07%) were called active.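 The calls were made as follows: active = 10 µM primary screen giving 50% or more activity, confirmed by 40% or more on retest at that dose; inactive = the rest.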 This excerpt belongs to a sample that is enriched for actives.
target: Integrin beta-2 (Homo sapiens) + Integrin alpha-M (Homo sapiens) (UniProt P05107+P11215); assay: enhancers of CD11b/CD18 adhesion to fibrinogen, primary screen, K562 cells, luminescence (AID 1499); conditions: ATPlite luminescence, at 10 µM, stronger effect = higher value
Sequence (P05107 whole entry, looked up, other chains not shown): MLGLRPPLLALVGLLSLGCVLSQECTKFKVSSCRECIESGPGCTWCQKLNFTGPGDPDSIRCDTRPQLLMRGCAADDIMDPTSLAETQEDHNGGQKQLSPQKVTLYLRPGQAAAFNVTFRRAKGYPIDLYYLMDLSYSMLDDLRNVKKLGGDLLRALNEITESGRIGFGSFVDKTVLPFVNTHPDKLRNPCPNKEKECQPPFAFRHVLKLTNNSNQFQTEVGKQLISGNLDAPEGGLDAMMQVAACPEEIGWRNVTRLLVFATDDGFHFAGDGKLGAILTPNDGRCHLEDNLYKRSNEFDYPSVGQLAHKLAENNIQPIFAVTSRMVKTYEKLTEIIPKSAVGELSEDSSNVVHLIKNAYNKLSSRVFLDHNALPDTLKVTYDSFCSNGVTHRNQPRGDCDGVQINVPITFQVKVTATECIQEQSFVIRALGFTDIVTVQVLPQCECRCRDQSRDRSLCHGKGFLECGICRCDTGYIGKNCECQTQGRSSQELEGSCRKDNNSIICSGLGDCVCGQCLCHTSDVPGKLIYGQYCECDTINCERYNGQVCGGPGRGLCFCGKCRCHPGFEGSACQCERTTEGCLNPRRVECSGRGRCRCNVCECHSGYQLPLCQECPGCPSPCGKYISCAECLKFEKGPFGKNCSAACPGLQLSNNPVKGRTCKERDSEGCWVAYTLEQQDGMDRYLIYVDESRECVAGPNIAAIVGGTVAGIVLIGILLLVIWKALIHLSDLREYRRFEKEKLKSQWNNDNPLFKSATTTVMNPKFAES

activation, inactive:
CCn1c2ccccc2c2cc(NC(=O)COC(=O)c3ccccc3Br)ccc21 0.6%
COc1ccc(NS(=O)(=O)c2ccc(NC(=O)c3ccc(N(C)S(C)(=O)=O)cc3)cc2)cc1 -3.8%
Cc1cccc(OCc2ccc(C(=O)Nc3ccc(F)cc3)cc2)c1 -6.2%
Cc1c(Cl)cccc1NC(=O)CC1SC(=NCC2CCCO2)NC1=O (configuration not stated) 2.9%
Cc1csc(=Nc2ccccc2)n1CCO 0.8%
O=C(CSc1nc2ccccc2c(=O)n1CCCO)N1CCc2ccccc21 2.1%
CN(Cc1cccs1)C(=O)Cc1c[nH]c2ccccc12 -1.9%
O=C(/C=C/c1ccccc1)Nc1nnc(SCC(=O)c2ccc3ccccc3c2)s1 59.6%
C=CCSc1nc2ccccc2[nH]1 6.8%
Cc1ccc(/C=N/NC(=O)CNC(=O)COc2ccccc2)o1 6.3%
CCOC(=O)NC(=O)CSc1nnc(SCCC(=O)O)s1 -3.3%
Cc1ccc(-n2c(C)cc(C(=O)CSc3nnc4ccccn34)c2C)cc1 -2.4%
CCCCNC(=O)CSc1nc2ccc(NC(=O)CSc3nnc(N)s3)cc2s1 -3.6%
O=C(Nc1nnc(SCc2ccccc2Cl)s1)c1cccc([N+](=O)[O-])c1 -9.7%
Cc1ccc(S(=O)(=O)N2CCN(CC(=O)N/N=C/c3cc([N+](=O)[O-])ccc3Cl)CC2)cc1 -2.8%
Brc1ccc(-c2csc(N/N=C/c3ccc4c(c3)OCO4)n2)cc1 18.4%
O=C(NCCc1ccccn1)c1cc(-c2ccc(Cl)cc2)nc2ccccc12 0.7%
Cc1ccc(C)c(NC(=S)NCC(c2cccnc2)N2CCOCC2)c1 (configuration not stated) 5%
Cc1cc(Br)ccc1SCC(=O)OCC(=O)NCc1ccc2c(c1)OCO2 4.5%
Cc1nc(-c2ccc(NC(=O)c3cccs3)cc2)cs1 -4.6%
N#CCOc1ccc(C2=NO[C@@H]3[C@@H]4C[C@@H]([C@H]5C(=O)N(c6ccc7c(c6)OCO7)C(=O)[C@@H]45)[C@H]23)cc1 0.6%
Cc1c(Cl)cnc(NC(=O)COC(=O)c2ccc(S(=O)(=O)NCc3ccco3)cc2)c1Cl 12.8%

— PubChem BioAssay AID1499 (Sanford-Burnham Center for Chemical Genomics, 2009)
